MITF TRPM1 inh: inhibitors of MITF-driven TRPM1 promoter in melanoma cells; 0.83% of 330,000 active; SK-MEL-5 TRPM1 promoter luciferase, 24 h; inhibition, % at 12.5 µM;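 active = mean inhibition across replicates of 60% or more, whatever share of single replicates reaches that level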
Shn3 3UTR inh: Schnurri-3 reporter inhibition in Clone20 osteoblasts; inhibition, % at 12.5 µM; Clone20 osteoblast Shn3 3'UTR firefly luciferase, 24 h; 0.52% of 360,000 active;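 active = mean inhibition of at least 75% with every replicate also reaching 75%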;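 also: 0% = median of neutral control wells and 100% = pilot-screen positive control compound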
CF NFkB inh: cystic fibrosis NF-kB activation inhibition | KKLEB NF-kB-GFP reporter, PAF-induced, GFP fluorescence overnight | inhibition, % at 5 µM | 0.86% of 360,000 active | AID 588850;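 active = at least 50% inhibition at 5 µM, scaled per plate between neutral and stimulator controls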;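 also: PAF is a Pseudomonas aeruginosa culture filtrate used as stimulus; plate controls were PAF-stimulated DMSO wells for no effect and unstimulated DMSO wells for full effect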
HIF-2a inh: inhibitors of HIF-2a. 786-0 RCC cells HIF-2a reporter, luciferase luminescence, overnight. inhibition, % at 18.8 µM. 0.72% of 360,000 active;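 active = inhibition of the luminescence signal of 40% or more relative to plate controls, in a single-dose primary screen at 18.75 µM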
Peg3 promoter: Peg3 promoter activity inhibition. HeLa PEG-Prom luciferase reporter, luminescence, overnight. inhibition, % at 20 µM. 1.7% of 360,000 active. AID 588405;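 active = inhibition of at least 50% at 20 µM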
KKLEB tox: CF airway cell cytotoxicity counter-screen | KKLEB CF airway cells viability, ATPlite luminescence, overnight; stronger effect = lower value; cells stimulated with P. aeruginosa culture filtrate | activity change (cytotoxicity), % at 5 µM | 0.36% of 360,000 active | AID 602141;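 active = corrected activity change at or below -50% at 5 µM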
The depositor's hits bear a star; . = no result shown. This is a sample that favours compounds with a hit; in the whole collection about 2.8% have one here.

SMILES | MITF TRPM1 inh | Shn3 3UTR inh | CF NFkB inh | HIF-2a inh | Peg3 promoter | KKLEB tox
CCOc1ccc(-c2cnc3ccccc3n2)cc1 | 43.0 | 60.7 | -5.4 | 70.6* | 28.4 | -14.6
CC(C)(C)c1ccc(CC(=O)N2CCC2(C)C(=O)NS(=O)(=O)c2ccccc2Cl)cc1 (stereo not drawn) | . | 3.6 | 7.5 | 9.5 | -3.7 | -7.2
O=C(Oc1c(CN2CCOCC2)cc(Cl)c2cccnc12)c1cccs1 | 69.2* | 45.1 | -2.2 | 13.0 | 26.1 | 3.5
O=C(CCl)N1c2ccccc2OCC1c1ccccc1 (stereo not drawn) | 7.8 | -0.9 | -7.8 | 2.2 | 46.8 | -3.4
Cc1noc(C)c1CSCC(=O)OCC(=O)Nc1sccc1C#N | 23.3 | -23.3 | 7.3 | 10.6 | 0.6 | 0.3
COc1cccc(CN(C)C(=O)c2cccc(NC(=O)CC3SC(N4CCCCC4)=NC3=O)c2)c1OC (stereo not drawn) | 12.1 | -9.1 | -41.5 | -8.0 | 18.2 | 13.0
c1ccc(CN2CCC(Nc3nc(-c4cccs4)nc4ccccc34)CC2)cc1 | 24.7 | -6.4 | 4.7 | 22.1 | 74.8* | -18.1
CCCCC1(CO)C(=O)N(c2ccccc2)N(c2ccccc2)C1=O | -5.3 | . | 8.4 | 24.2 | 9.0 | 1.7
CC(C)Cn1c(N)c(C(=O)NCC2CCCO2)c2nc3ccccc3nc21 (stereo not drawn) | 0.9 | 13.8 | 36.4 | 13.2 | 32.1 | -5.2
CCN(CC)S(=O)(=O)c1cccc(C(=O)N/N=C/c2cccc(O)c2O)c1 | 16.3 | 89.9* | 10.4 | -20.9 | 42.0 | -13.5
COc1ccc(Cl)cc1NC(=O)CN1CCC(n2nnc3cc(C)ccc32)CC1 | 15.2 | 57.9 | 21.0 | 1.6 | 85.9* | -17.8
CN(C)CCCN(C(=O)c1ccco1)c1nc2ccc(Br)cc2s1 | -27.1 | -12.1 | -8.7 | -63.5 | 50.8* | -13.5
COc1ccc(/C=C\C(=O)NCC(=O)N/N=C/c2cccc(OC)c2O)cc1 | 17.4 | 24.6 | -0.9 | 5.8 | 37.2 | -14.6
CCc1sc(C(=O)N(CCOC)c2c(N)n(Cc3ccccc3)c(=O)[nH]c2=O)cc1C | . | -16.8 | -3.5 | 10.7 | -2.1 | -3.0
Oc1ccc(C[C@H]2CNCCN2CCCCC2CCCCC2)cc1 | 2.5 | -26.2 | 17.7 | -2.8 | 106.3* | -30.6
CCOc1cc(C2C3=C(CC(C)(C)CC3=O)Nc3n[nH]c(C)c32)ccc1O (stereo not drawn) | 15.3 | -0.5 | -4.9 | 2.1 | 6.9 | 0.2
Cc1cccc(N2C(=O)CC(Sc3nc(C)cc(C)n3)C2=O)c1 (stereo not drawn) | -7.7 | -4.1 | 1.0 | 4.1 | 11.0 | 6.3
O=C(CCCOc1ccccc1)Nc1cccc(S(=O)(=O)N2CCCCCC2)c1 | 2.3 | 0.3 | -38.5 | -16.0 | 19.4 | 0.5
CCC(=O)OCC(=O)N=c1sccn1Cc1ccccc1Cl | 10.1 | -1.8 | 18.4 | 16.9 | 13.8 | -20.2
Cn1nnnc1Sc1c(Cl)cccc1[N+](=O)[O-] | 29.8 | -0.9 | 18.1 | 17.2 | -2.4 | 9.3
Cc1cccc(N2C(=O)C(Oc3ccc(Cl)cc3Cl)C2C=O)c1C (stereo not drawn) | 12.6 | -6.1 | 22.4 | -44.2 | 68.8* | -45.0
COc1ccc(Cl)cc1-c1cc(C(=O)Nc2ccc(C)c(NS(C)(=O)=O)c2)[nH]n1 | . | 4.7 | -47.5 | -8.6 | 69.4* | 7.7
CC1(C)CC(CC(=O)O)(c2ccccc2)CCO1 (stereo not drawn) | 4.7 | -2.8 | -3.3 | 14.4 | 7.4 | -5.7
CN(C)CCOc1ccc(-c2c(-c3ccsc3)sc3ccccc23)cc1 | 3.5 | -5.3 | 42.5 | -2.0 | 98.5* | -31.4
O=C1NC(Cc2ccc(O)cc2)c2nc3ccc(Br)cc3c(=O)n2-c2cc3ccccc3cc21 (stereo not drawn) | . | 29.4 | 22.3 | -27.5 | 46.6 | -15.6
SMILES | MITF TRPM1 inh | Shn3 3UTR inh | CF NFkB inh | HIF-2a inh | Peg3 promoter | KKLEB tox
CCNc1nc(NCC)n2c(SC(C(=O)Nc3cc(Cl)cc(Cl)c3)c3ccccc3)nnc2n1 (stereo not drawn) | 5.2 | 1.9 | 35.1 | 20.3 | 76.5* | -29.7
CCCCCn1c(N(C)Cc2ccccc2)nc2c1c(=O)[nH]c(=O)n2C | 8.0 | -19.0 | 24.8 | 17.4 | 55.1* | 3.5
Cc1cccc(-c2ccc3[nH]c4c(c3c2)CCN2C[C@@H]([C@H](C)O)[C@@H](N(C)C(=O)NC3CCCCC3)C[C@@H]42)c1 | . | 7.3 | 16.6 | 13.7 | 21.4 | -1.8
CC(C)(C)S(=O)N1Cc2cc(C(=O)Nc3ccc(-c4ccccc4)cc3)nc(-c3cccc(-c4cc5ccccc5o4)c3)c2[C@@H]1CCO (stereo partly drawn) | . | -10.5 | 16.9 | 1.5 | 93.1* | -14.0
CC[C@H](C)[C@@H]1NC(=O)[C@@H](CC(C)C)NC(=O)[C@H](C(C)C)NC(=O)[C@H]2CSSC[C@H](NC1=O)C(=O)N2 | . | 89.5* | 82.5* | 95.7* | 97.9* | -106.0*
COc1cc(/C=C2/SC(=Nc3ccc(O)cc3)NC2=O)ccc1O | 8.1 | 0.4 | 71.3* | 13.1 | -56.6 | 3.2
Cc1c(NC(=O)C(C)OC(=O)/C=C/c2ccc(OC(F)F)cc2)c(=O)n(-c2ccccc2)n1C (stereo not drawn) | 9.4 | -19.6 | -0.8 | 4.3 | 3.7 | -15.3
CCOc1ccc(C(=O)Nc2sc3c(c2C(=O)OC)CC(C)(C)NC3(C)C)cc1 | 28.0 | 14.4 | 29.5 | 1.8 | 78.9* | -40.1
O=C(N/N=C/c1ccccc1O)c1cccc(C(F)(F)F)c1 | 37.6 | 92.8* | 18.2 | -86.4 | 27.9 | -30.2
COc1ccc(NC(=O)c2ccc(Cl)nc2)cc1S(=O)(=O)N1CCOCC1 | 7.2 | -3.5 | 3.3 | 9.2 | 5.4 | -0.8
Clc1ccc(C2Nc3cccc4cccc(c34)N2)c(Cl)c1 | 8.0 | 12.1 | -5.7 | -8.8 | 10.7 | -8.7
COc1ccc(NC(=O)COC(=O)/C=C/C(=O)OCC(=O)Nc2ccc(OC)c(Cl)c2)cc1Cl | -6.9 | 56.1 | -22.1 | 21.5 | 56.2* | -8.3
Cc1ccc(C(=O)C[n+]2cc(-c3ccc(C)cc3)n3c2CCCCC3)cc1 | 76.2* | 73.7 | 7.7 | -8.8 | 13.7 | -10.2
COc1ccc([C@H]2C[C@@H](O)[C@H](n3cc(COC(=O)c4ccccc4)nn3)CN2C(=O)c2cccs2)cc1 | . | -1.0 | -14.8 | 8.3 | -6.9 | 11.1
CCOC(=O)N1CCc2c(sc(NC(=O)CN3CCN(C)CC3)c2C(=O)Nc2ccccc2)C1 | 0.0 | -1.0 | -15.8 | 7.0 | 0.3 | -8.8
CC(=O)c1cc(CN2CCC(n3nccc3NC(=O)c3ccccc3)CC2)cs1 | 10.5 | 7.1 | -12.7 | 4.4 | 16.8 | 12.1
COc1ccc(-c2nc3ccc(C)cn3c2NCc2ccccc2)cc1SC1CCCCC1 | -8.1 | 97.5* | 21.2 | -28.5 | 32.8 | -13.5
Nc1nc(CCl)nc(Nc2ccc3ccccc3c2)n1 | 14.9 | -72.1 | 78.3* | -125.3 | -31.9 | -36.6
COc1cc(-c2coc3c(C(=O)NCc4ccc(OC)c(OC)c4)cccc23)ccc1O | . | 71.2 | 4.4 | -159.5 | 51.2* | -32.0

Source: PubChem
